PubChem BioAssay
Active and inactive are the calls of the source.

Key:
[1] = optical density shifts of acrAB sulA E. coli – strain DRC41, OD650, 48 h, E. coli filamentation inducer project, primary screen (AID 1152); conditions: higher = more signal, called active from +8 up or from −8 down;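 note: E. coli MC1000 strain DRC41 lacking acrAB efflux pump and sulA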
[2] = probe aLefty1 binding on compound microarray – biochemical, small-molecule microarray, 635/667 nm fluorescence, primary screen (AID 1153); conditions: higher = more signal;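 note: score merges spot fluorescence with signal-to-noise ratio from the scanned slide images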
[3] = plasmodial surface anion channel blockers, osmotic lysis – cell-based, P. falciparum Indochina, OD700, 1 h, primary screen (AID 1154); conditions: P. falciparum Indochina infected RBC osmotic lysis, higher = more signal, called active from +8 up or from −8 down
[4] = plasmodial surface anion channel blockers, osmotic lysis – cell-based, P. falciparum Indochina, OD700, 2 h, primary screen (AID 1155);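 note: lysis reports solute entry through the parasite surface anion channel PSAC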; conditions: P. falciparum Indochina infected erythrocytes, higher = more signal, called active from +8 up or from −8 down
[5] = changes in parasitized red cell lysis, either direction – P. falciparum Indochina, OD700, 3 h, PSAC antagonist project, primary screen (AID 1156); conditions: P. falciparum-infected erythrocytes, osmotic lysis, higher = more signal, called active from +8 up or from −8 down
[6] = plasmodial surface anion channel blockers, osmotic lysis – cell-based, P. falciparum Indochina, OD700, 18 h, primary screen (AID 1157); conditions: P. falciparum Indochina infected erythrocytes, osmotic lysis OD700, 18 h; higher = more signal, called active from +8 up or from −8 down
[7] = S6 kinase pathway phospho-S6 level changes – cell-based, A549, cytoblot, luminescence, serum-stimulated, primary screen (AID 1158); conditions: 5 h, higher = more signal;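 note: serum-stimulated A549 lung adenocarcinoma cells; signal is phosphorylated S6 detected by cytoblot immunostaining with HRP secondary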
[8] = molecular target: NADPH oxidase 2 (Homo sapiens) (UniProt P04839); experiment: compounds shifting NOX2 Amplex Red fluorescence – cell-based, HEK293-NOX2, PMA-stimulated, NOX inhibitor project, primary screen (AID 1159); conditions: 45 min, higher = more signal, called active from +8 up or from −8 down; note: test concentration not given here
[9] = molecular target: NADPH oxidase 4 (Homo sapiens) (UniProt Q9NPH5); experiment: compounds shifting NOX4 Amplex Red fluorescence – cell-based, HEK293-NOX4, tetracycline-induced, NOX inhibitor project, primary screen (AID 1160); conditions: HEK293-NOX4, Amplex Red H2O2 fluorescence, 45 min; higher = more signal, called active from +8 up or from −8 down
[10] = molecular target: NADPH oxidase 5 (Homo sapiens) (UniProt Q96PH1); experiment: compounds shifting NOX5 Amplex Red fluorescence – cell-based, HEK293-NOX5, NOX inhibitor project, primary screen (AID 1161); conditions: HEK293-NOX5, ionomycin, 45 min, higher = more signal
Sequence of NADPH oxidase 5 (Homo sapiens) (Q96PH1 whole entry, looked up): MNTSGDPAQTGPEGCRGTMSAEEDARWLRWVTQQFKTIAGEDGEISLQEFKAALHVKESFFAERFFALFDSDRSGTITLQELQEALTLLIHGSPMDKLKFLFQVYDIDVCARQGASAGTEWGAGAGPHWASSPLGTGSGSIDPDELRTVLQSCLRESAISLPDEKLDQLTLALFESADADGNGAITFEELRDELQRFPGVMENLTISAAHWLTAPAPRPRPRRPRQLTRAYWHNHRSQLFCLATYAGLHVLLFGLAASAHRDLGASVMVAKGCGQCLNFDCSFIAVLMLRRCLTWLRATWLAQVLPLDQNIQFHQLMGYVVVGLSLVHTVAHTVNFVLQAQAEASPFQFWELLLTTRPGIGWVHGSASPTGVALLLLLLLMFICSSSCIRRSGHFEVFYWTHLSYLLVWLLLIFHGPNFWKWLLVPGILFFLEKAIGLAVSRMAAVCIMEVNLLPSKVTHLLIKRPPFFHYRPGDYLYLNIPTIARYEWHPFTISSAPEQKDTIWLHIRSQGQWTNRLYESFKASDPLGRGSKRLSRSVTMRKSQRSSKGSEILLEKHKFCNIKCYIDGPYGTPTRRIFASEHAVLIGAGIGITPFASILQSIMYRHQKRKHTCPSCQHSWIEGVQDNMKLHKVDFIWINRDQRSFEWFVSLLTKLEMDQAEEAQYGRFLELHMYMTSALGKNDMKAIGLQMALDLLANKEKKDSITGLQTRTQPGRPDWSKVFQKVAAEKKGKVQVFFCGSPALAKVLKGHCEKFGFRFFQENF

Sequence of NADPH oxidase 4 (Homo sapiens) (Q9NPH5 whole entry, looked up): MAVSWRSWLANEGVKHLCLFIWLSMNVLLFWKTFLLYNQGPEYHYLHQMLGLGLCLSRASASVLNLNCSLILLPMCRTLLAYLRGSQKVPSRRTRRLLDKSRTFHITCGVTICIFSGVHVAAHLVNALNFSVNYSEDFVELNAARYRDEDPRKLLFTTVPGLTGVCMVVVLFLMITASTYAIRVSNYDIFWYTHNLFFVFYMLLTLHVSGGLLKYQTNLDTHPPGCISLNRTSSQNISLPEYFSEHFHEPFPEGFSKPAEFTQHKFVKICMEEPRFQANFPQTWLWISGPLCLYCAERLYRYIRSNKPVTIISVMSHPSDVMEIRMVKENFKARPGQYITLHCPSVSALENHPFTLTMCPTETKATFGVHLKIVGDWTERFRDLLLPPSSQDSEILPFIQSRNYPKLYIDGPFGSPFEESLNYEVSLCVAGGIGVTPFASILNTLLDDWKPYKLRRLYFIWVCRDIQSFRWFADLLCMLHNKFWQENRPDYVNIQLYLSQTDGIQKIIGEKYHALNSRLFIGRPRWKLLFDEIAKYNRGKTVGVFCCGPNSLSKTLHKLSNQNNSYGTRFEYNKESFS
Sequence of NADPH oxidase 2 (Homo sapiens) (P04839 whole entry, looked up): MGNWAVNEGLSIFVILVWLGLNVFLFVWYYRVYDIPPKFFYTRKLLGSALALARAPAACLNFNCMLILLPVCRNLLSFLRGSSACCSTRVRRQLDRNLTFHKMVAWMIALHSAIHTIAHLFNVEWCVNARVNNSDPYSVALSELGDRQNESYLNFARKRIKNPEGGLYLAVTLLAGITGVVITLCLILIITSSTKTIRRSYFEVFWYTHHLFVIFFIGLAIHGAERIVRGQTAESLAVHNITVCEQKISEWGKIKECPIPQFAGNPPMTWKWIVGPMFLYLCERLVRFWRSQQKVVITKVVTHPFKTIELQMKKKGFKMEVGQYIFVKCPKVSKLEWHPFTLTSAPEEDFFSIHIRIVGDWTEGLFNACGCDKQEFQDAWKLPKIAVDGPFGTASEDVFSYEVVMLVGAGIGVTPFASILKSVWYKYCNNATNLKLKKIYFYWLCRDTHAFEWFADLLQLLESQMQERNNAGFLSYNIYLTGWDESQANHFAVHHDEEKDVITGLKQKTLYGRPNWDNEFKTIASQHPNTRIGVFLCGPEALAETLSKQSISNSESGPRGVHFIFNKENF

With `CCCC=C(CCC)[C@@H](NC(=O)c1ccc(C(=O)OC)cc1)c1ccc(C(=O)OC)cc1` the z-score [1] was -1.99 (inactive), the composite z-score [2] was 0.211 and the z-score [3] was 0.67 (inactive). The z-score [4] was 0.409 (inactive), the z-score [5] was 1.33 (inactive) and the z-score [6] was 0.618 (inactive). For the same molecule, the z-score [7] was -0.574, the z-score [8] was -0.542 (inactive) and the z-score [9] was -3.29 (inactive). The z-score [10] was 1.5.
In the case of `Cc1cccc([C@H]2C[C@H]3C(Br)=C[C@@]2(CO)C(=O)[C@]32CO2)c1`, the z-score [1] is reported as -0.269 (inactive), the composite z-score [2] is reported as 0.0509 and the z-score [3] is reported as -0.131 (inactive). For the same molecule, the z-score [4] was 0.27 (inactive), the z-score [5] was -0.759 (inactive) and the z-score [6] was -0.063 (inactive). The z-score [7] was -0.71, the z-score [8] was 0.26 (inactive) and the z-score [9] was 0.711 (inactive). The z-score [10] was -0.0286.
For `CC1C2C(CCCO)=CC(C3C(=O)N(C(N)=O)C(=O)C23)N1Cc1cccc(OC(F)(F)F)c1` (stereo not given), the z-score [1] was -0.114 (inactive), the composite z-score [2] was 0.0982 and the z-score [3] was 0.376 (inactive). The z-score [4] was 0.0112 (inactive), the z-score [5] was -0.308 (inactive) and the z-score [6] was 0.0624 (inactive). For the same molecule, the z-score [7] was -0.207, the z-score [8] was 0.217 (inactive) and the z-score [9] was 0.509 (inactive). The z-score [10] was 0.107.
For `[N-]=[N+]=NCc1ccccc1C[C@@]1(C(N)=O)N=C(c2ccc(OCCCO)cc2)O[C@@H]1c1ccccc1N=[N+]=[N-]`, the z-score [1] was -1.04 (inactive), the composite z-score [2] was 0.045 and the z-score [3] was 32.4 (active). The z-score [4] was 31.4 (active), the z-score [5] was 1.81 (inactive) and the z-score [6] was 2.31 (inactive). For the same molecule, the z-score [7] was -0.441, the z-score [8] was 0.0502 (inactive) and the z-score [9] was -0.393 (inactive). The z-score [10] was -1.89.
For `CO[C@H]1O[C@H](CO)[C@@H](OC(=O)Nc2ccccc2)[C@@H]2OC(=O)[C@@H](Cc3ccccc3)C/C=C/C[C@H](Cc3ccccc3)C(=O)O[C@@H]12`, the z-score [1] was 0.364 (inactive), the composite z-score [2] was -0.093 and the z-score [3] was 0.131 (inactive). For the same molecule, the z-score [4] was 0.162 (inactive), the z-score [5] was 0.288 (inactive) and the z-score [6] was 0.0794 (inactive). For the same molecule, the z-score [7] was -0.0813, the z-score [8] was -2.79 (inactive) and the z-score [9] was -0.266 (inactive). For the same molecule, the z-score [10] was -1.3.
With `C=CCNC(=O)[C@@H]1[C@H]2C(=O)O[C@H](c3ccccc3)[C@H](c3ccccc3)N2[C@H](c2ccc(OCCO)cc2)[C@@]12C(=O)Nc1ccc(C#CCNC(N)=O)cc12` the z-score [1] was -0.582 (inactive), the composite z-score [2] was 0.124 and the z-score [3] was 2.55 (inactive). The z-score [4] was 0.268 (inactive), the z-score [5] was 0.422 (inactive) and the z-score [6] was -0.0239 (inactive). For the same molecule, the z-score [7] was 0.386, the z-score [8] was 1.88 (inactive) and the z-score [9] was 1.2 (inactive). It also gave a z-score [10] of -0.268.
With `C[C@H]1C2[C@H](Cc3ccccc3)NC(=O)[C@]23C(=O)N[C@@H](Cc2ccccc2)C(=O)N2CCC[C@H]2C(=O)NC/C=C/CC/C=C/C3[C@@H]2O[C@]12C` (stereo not given in full) the z-score [1] was -0.488 (inactive), the composite z-score [2] was 0.32 and the z-score [3] was 1.13 (inactive). For the same molecule, the z-score [4] was 0.186 (inactive), the z-score [5] was 0.0233 (inactive) and the z-score [6] was 0.599 (inactive). For the same molecule, the z-score [7] was -0.191, the z-score [8] was 1.25 (inactive) and the z-score [9] was 1.11 (inactive). For the same molecule, the z-score [10] was 1.25.
With `O=C(c1ccccc1)N1Cc2ccccc2C[C@@]2(N=C(c3ccc(OCCCO)cc3)O[C@H]2c2ccccc2)C1=O` the z-score [1] was -0.702 (inactive), the composite z-score [2] was 0.149 and the z-score [3] was 6.6 (inactive). For the same molecule, the z-score [4] was 1.66 (inactive), the z-score [5] was 2.54 (inactive) and the z-score [6] was 0.937 (inactive). For the same molecule, the z-score [7] was -0.221, the z-score [8] was 1.21 (inactive) and the z-score [9] was -0.172 (inactive). The z-score [10] was -0.693.
In the case of `CC(C)N1C(=O)[C@@]2(Cc3ccccc31)c1ccccc1C(=O)N(Cc1ccccc1)[C@H]2c1ccc(CO)cc1`, the z-score [1] is reported as 0.882 (inactive), the composite z-score [2] is reported as -0.211 and the z-score [3] is reported as 0.117 (inactive). For the same molecule, the z-score [4] was 0.945 (inactive), the z-score [5] was 0.146 (inactive) and the z-score [6] was 0.328 (inactive). For the same molecule, the z-score [7] was -0.274, the z-score [8] was -1.11 (inactive) and the z-score [9] was -0.462 (inactive). It also gave a z-score [10] of -0.601.
In the case of `O=C1C2C=CC(C(O)C3CCCCC3)N(Nc3ccccc3F)C2C(=O)N1c1ccccc1` (stereo not given), the z-score [1] is reported as 0.128 (inactive), the composite z-score [2] is reported as 0.483 and the z-score [3] is reported as 1.11 (inactive). The z-score [4] was 0.304 (inactive), the z-score [5] was 2.77 (inactive) and the z-score [6] was -0.743 (inactive). The z-score [7] was 2.15, the z-score [8] was -2.64 (inactive) and the z-score [9] was -4.15 (inactive). The z-score [10] was -4.19.
